Hit rate of the full screen: of about 16,000 compounds, about 5,700 (36%) were called active. Not shown: some 24% with an inconclusive outcome. The list shows a part of the results. Unmarked numbers belong to inactive results. Calls follow the shape of the dose curve; as a rule, active = well fitted curve in the direction sought with a large enough effect; inconclusive = small, poorly fitted or top-dose-only effect, or effect the other way; inactive = no such curve, though single readings can be large or run the other way. Peptide text beside a SMILES is read from it.
% is scaled to controls: 0 for no effect and ±100 for the full control effect.

For the assay, the target named is Cytochrome P450 1A2 (Homo sapiens) (UniProt P05177). Briefly: Cytochrome panel assay with activity outcomes. As to conditions: recombinant CYP, pro-luciferin dealkylation, luminescence, p450-cyp1a2; series mostly up to 57.1 µM.
Cytochrome P450 1A2 (Homo sapiens), sequence (P05177 whole entry, looked up): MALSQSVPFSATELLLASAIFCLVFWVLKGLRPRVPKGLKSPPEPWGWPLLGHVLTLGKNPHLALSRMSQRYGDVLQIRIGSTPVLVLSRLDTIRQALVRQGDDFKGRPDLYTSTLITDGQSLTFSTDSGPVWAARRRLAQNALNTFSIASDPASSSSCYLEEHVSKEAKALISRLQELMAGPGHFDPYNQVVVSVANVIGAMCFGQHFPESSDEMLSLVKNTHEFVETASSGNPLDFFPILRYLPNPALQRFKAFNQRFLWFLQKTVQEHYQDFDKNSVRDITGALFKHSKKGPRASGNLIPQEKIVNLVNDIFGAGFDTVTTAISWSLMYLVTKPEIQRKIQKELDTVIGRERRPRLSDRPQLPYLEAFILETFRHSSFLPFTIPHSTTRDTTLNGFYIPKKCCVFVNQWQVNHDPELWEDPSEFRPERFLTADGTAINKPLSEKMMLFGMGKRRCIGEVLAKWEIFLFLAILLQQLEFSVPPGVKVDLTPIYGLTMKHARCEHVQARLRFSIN
Turning to `N[C@@H](Cc1[nH]nc2ccccc12)C(=O)O`, the activity, negative = inhibition is -19.1% [at 11.4 µM].

For orientation: AC50 means the concentration giving half of the maximal activity seen. Take `COc1ccccc1-c1nc(NCc2cnc(C)cn2)c2ccccc2n1`: the AC50 is 5010 nM (active).

In the case of `CCCN(C(=O)Cc1nc(N)n[nH]1)C1(C(=O)Nc2ccccc2C)CCCCC1`, the AC50 result is “inactive”.

`COc1ccc(CCNC(=O)CCN2C(=O)COc3ccc(C)cc32)cc1OC`: the AC50 result was “inactive”.

For the compound `COc1ccccc1N1CCN(CCN2C(=O)CC3(CCCC3)CC2=O)CC1`, the AC50 entry was “inactive”.

Turning to `O=C(Nc1nc(-c2ccccc2)cs1)c1cccc([N+](=O)[O-])c1`, the AC50 is 1410 nM (active).

Regarding `COC(=O)C(CC(C)C)NC(=O)C(N)Cc1ccccc1` (stereo not drawn) (H-Phe-Leu-OMe; configuration not given here), the AC50 result was “inactive”.

On to `COc1ccc2[nH]cc(CCNc3cc(-c4ccccc4OC)ncn3)c2c1`, for which the AC50 was 1580 nM (active).

Take `C=CCOc1cccc(/C=N/NC(=O)C(=O)NCc2ccco2)c1`: the AC50 result was “inactive”.

On to `O=C(Nc1ccc(Cl)cc1)OCc1cc(-c2ccccc2)on1`, for which the AC50 is 2240 nM (active).

Consider `CC(C)CN1CCCC2(CCN(C(=O)c3cnccn3)CC2)C1`, for which the AC50 result was “inactive”.

Take `Cc1c(C)c2c(c(C)c1O)CC[C@@](C)(CCC[C@@H](C)CCC[C@@H](C)CCCC(C)C)O2`: the activity, negative = inhibition was 14% [at 25.6 µM].

As for `c1ccc2c(N3CCNCC3)nc(-c3ccc4c(c3)OCO4)nc2c1`, the AC50 is 12600 nM (active).

On to `COc1cccc(-c2nccc(NCc3ccccc3)n2)c1`, for which the AC50 was 501 nM (active).

Take `Cc1ccccc1-c1nccc(-n2ccnc2)n1`: the concentration at half-maximal activity (AC50) was 79.4 nM (active).

Take `O=C(O)CCc1c2ccc(=O)c(O)c-2oc2c(O)c(O)ccc12`: the activity, negative = inhibition was -3.96% [at 2.29 µM].

Turning to `CC(C)CN1CCC2(CC1)CCN(C(=O)c1cccc(F)c1)CC2`, the AC50 entry was “inactive”.

As for `CN1CCN(NC(=O)c2ccccc2F)CC1`, the AC50 entry was “inactive”.

In the case of `COc1ccc(OC)c(Nc2nc(-c3sc(NC(=O)c4ccccc4)nc3C)cs2)c1`, the AC50 result was “inactive”.

For the compound `O=C1c2ccccc2C2=Nc3ccccc3SC(c3ccccc3F)C12` (stereo unspecified), the AC50 is 1410 nM (active).

For `CN(C)c1ncnc2ccc(-c3ccccc3C#N)cc12`, the AC50 is 398 nM (active).

For the compound `CN(C)CCNC(=O)C1CCCNC1=O` (stereo unspecified), the AC50 result is “inactive”.

With `COc1cc(O)oc1C=Nc1ccc(C(F)(F)F)cc1`, the AC50 was 501 nM (active).

Take `N#CC(c1ccc(Cl)cc1)c1nc2ccccc2nc1C(F)(F)F` (stereo unspecified): the AC50 is 1580 nM (active).

For the compound `Cc1c(CCC(C)C)c(-n2ccnc2C)n2c(nc3ccccc32)c1C#N`, the AC50 entry is “inactive”.

As to `CCOC(=O)c1cccc2c1-c1ccccc1/C2=N/O`, the AC50 was 1580 nM (active).

For the compound `CCNc1ncc2nc(C)c(=O)n(C)c2n1`, the AC50 is 5010 nM (active).

For `C1CCc2c(nc3nnnn3c2NC2CCCC2)C1`, the AC50 was 11200 nM (active).

As to `Cc1ccc(S(=O)(=O)O[C@@H]2[C@H]([C@@H]3COC(C)(C)O3)O[C@H]3OC(C)(C)O[C@@H]32)cc1`, the activity, negative = inhibition was -15.9% [at 11.4 µM].

For `CC(C)(C)c1cccc(Oc2nn[nH]n2)c1`, the AC50 entry was “inactive”.

On to `O=c1c2c(n3cnnc3n1-c1ccccc1)-c1ccccc1CC21CCCCC1`, for which the AC50 entry is “inactive”.

Consider `CCOC(=O)c1sc2nc3c(cc2c1N)COC(C)(CC)C3` (stereo unspecified), for which the AC50 is 25100 nM (active).

For `O=C(c1ccco1)N1CCC[C@@]2(CCN(C(c3ccccc3)c3ccccc3)C2)C1`, the AC50 is 25100 nM (active).

Take `O=C(Nc1cccc(C(F)(F)F)c1)N(Cc1ccc(Cl)cc1)CC(O)C(F)(F)F` (stereo unspecified): the AC50 was 12600 nM (active).

For `COc1ccccc1NC(=O)c1nc[nH]c1C(=O)Nc1ccccc1OC`, the AC50 was 200 nM (active).

On to `Cc1ccc(/C=N/NC(=O)CSc2nc3ccccc3n2C)s1`, for which the AC50 was 2510 nM (active).

As to `CC(C)(O)C#Cc1ccc(C(=O)NCc2cccs2)s1`, the AC50 was 15800 nM (active).

Turning to `CNc1nc(-c2ccccc2CN(C)C)nc2ccccc12`, the AC50 was 3160 nM (active).

In the case of `CS(=O)(=O)Nc1cccc(-c2nc(Nc3ccc(F)cc3)c3ccccc3n2)c1`, the AC50 was 794 nM (active).

`O=C1C[C@H](c2ccccc2)[C@@H](c2ccc(Br)cc2)O1`: the activity, negative = inhibition is -6.17% [at 11.4 µM].

With `COc1cc(/C=C(\C#N)C(N)=O)cc(CSc2nc3ccccc3s2)c1O`, the half-maximal activity concentration (AC50) is 1260 nM (active).

For the compound `O=P(O)(CCc1ccccc1)C(O)c1ccccc1` (stereo unspecified), the AC50 entry is “inactive”.

Take `CC[C@]1(O)C[C@@H]2CN(CCc3c([nH]c4ccccc34)[C@](C(=O)OC)(c3cc4c(cc3OC)N(C=O)[C@H]3[C@@](O)(C(=O)OC)[C@H](C(=O)OC)[C@@]5(CC)C=CCN6CC[C@]43[C@H]65)C2)C1`: the AC50 entry is “inactive”.

Take `CC(C)(CO[C@H]1C[C@H]2CC[C@@]1(C)C2(C)C)[N+](=O)[O-]`: the activity, negative = inhibition is -17.1% [at 11.4 µM].

Take `S=C(Nc1ccc2cn[nH]c2c1)Nc1ccc2cn[nH]c2c1`: the AC50 is 126 nM (active).

With `O=C(c1csnn1)N1CCC2(CC1)CCN(c1ccncc1)CC2`, the AC50 result is “inactive”.

In the case of `O=C(N/N=C/c1ccc(OCc2ccccc2)cc1)c1cccs1`, the half-maximal activity concentration (AC50) is 3160 nM (active).

With `C[C@@H]1NCC[C@H](CC(=O)O)[C@H]1CC(=O)O`, the activity, negative = inhibition was -6.87% [at 11.4 µM].

For the compound `Cc1noc2ncnc(Oc3ccc4ccccc4c3)c12`, the AC50 was 8910 nM (active).

Consider `CNC[C@H](O)[C@H](O)[C@H](O)[C@H](O)CO`, for which the AC50 entry is “inactive”.

Take `CN1C(=O)OC(C)(C)C1=O`: the activity, negative = inhibition was -1.91% [at 25.6 µM].

For the compound `Sc1ccc2ccccc2c1CNCc1ccccc1`, the AC50 was 1260 nM (active).

As to `CN(C)c1ncc2nc(-c3cccs3)c(=O)n(C[C@H]3CCCO3)c2n1`, the half-maximal activity concentration (AC50) was 1580 nM (active).

For the compound `CCc1cccc2nc3c(c([Si](C)(C)C)c12)Cn1c-3cccc1=O`, the AC50 is 2510 nM (active).

`COc1ccccc1OCCn1cc(C(=O)c2ccco2)c2ccccc21`: the AC50 was 2510 nM (active).

On to `CO[C@@H]1COC(=O)[C@@H](CCSC)NC(=O)C/C=C\[C@@H](C)COC(=O)CCC[C@H]1C`, for which the activity, negative = inhibition is 0.608% [at 11.4 µM].

Turning to `Cc1ccccc1[C@@H](OCCN(C)C)c1ccccc1`, the AC50 result was “inactive”.

Turning to `Brc1ccc2cccnc2c1`, the AC50 is 2510 nM (active).

For `C[N@+]1(CCC(=O)c2ccccc2)CC[C@H]2CC[C@H](C2)C1`, the activity, negative = inhibition was -19% [at 11.4 µM].

Turning to `Cn1c(=O)c(-c2cc(F)cc(F)c2)nc2cncnc21`, the concentration at half-maximal activity (AC50) is 631 nM (active).

`CCn1c(=O)[nH]c2ccccc2c1=O`: the AC50 was 1780 nM (active).

On to `CC(C)NC(=O)N1CC2(CCN(C(=O)c3ccco3)CC2)C1`, for which the AC50 result was “inactive”.

`CCOC(=O)c1ccc(Nc2nc(-c3cccnc3)nc3ccccc23)cc1`: the AC50 is 6310 nM (active).

For `Cc1ccc(Cl)cc1N1CCN(S(=O)(=O)c2ccc3c(c2)OCCO3)CC1`, the AC50 result was “inactive”.

Turning to `COc1ccccc1CCn1c(=O)c(-c2ccccc2)nc2cncnc21`, the AC50 is 1000 nM (active).

Turning to `Cn1ncc([N+](=O)[O-])c1C(=O)N1CCOCC1`, the AC50 result is “inactive”.

On to `Cc1cc(C)nc(SCc2nnc(SCC(N)=O)n2Cc2ccco2)n1`, for which the AC50 entry was “inactive”.

In the case of `C/C(CCN1CCCc2nc(C)c(C)cc21)=N\O[C@@H](C)CN1CCCCc2nc(C)c(C)cc21`, the activity, negative = inhibition is 2.64% [at 11.4 µM].

Regarding `CC(=O)N1CCC(=O)N(C(C)C)c2ccccc21`, the AC50 result is “inactive”.

As for `CCOc1ccc(N2C(=O)c3cccnc3C2=O)cc1`, the AC50 entry is “inactive”.

With `Cc1nc2cnc(N(C)C)nc2n(Cc2cccs2)c1=O`, the AC50 is 1260 nM (active).

As for `COCCn1c(=O)c(CCc2ccccc2)nc2cnc(OC)nc21`, the AC50 was 10000 nM (active).

`O=C(O)C[C@H]1OCC=C2C[N@@+]3([O-])CC[C@]45c6ccccc6N[C@@H]4[C@@H]1[C@H]2C[C@H]53`: the activity, negative = inhibition was -14.3% [at 2.29 µM].

For the compound `O=c1ccc2c(OCCCCc3ccccc3)c3ccoc3cc2o1`, the AC50 was 501 nM (active).

Take `COc1ccc(NC(=O)CSc2nc(C)c3c(c2C#N)CCCC3)cc1`: the AC50 was 2510 nM (active).

`O=C(NC(NCc1ccccc1)C(Cl)(Cl)Cl)c1cccnc1` (stereo unspecified): the AC50 result is “inactive”.

Turning to `CC(=O)OC[C@@H]1O[C@H](CCO/N=C(\C)CCN2CCCc3nc(C)c(C)cc32)C=C[C@@H]1OC(C)=O`, the activity, negative = inhibition is -5.74% [at 11.4 µM].

In the case of `Fc1ccccc1OCCCCSc1ncccn1`, the AC50 is 14100 nM (active).

Take `CO[C@H]1C[C@@H](O[C@@H]2[C@H](C)[C@H](O[C@@H]3O[C@@H](C)C[C@@H](N(C)C)[C@@H]3O)[C@H](C)C[C@]3(CO3)C(=O)[C@H](C)[C@H](O)[C@H](C)[C@H](C)OC(=O)[C@@H]2C)O[C@@H](C)[C@H]1O`: the AC50 result is “inactive”.

In the case of `COC(=O)c1cc(NC(=O)CC2NC3CCCCC3NC2=O)cc(C(=O)OC)c1` (stereo unspecified), the AC50 result was “inactive”.

In the case of `COc1ccc2[nH]cc(CCNc3cc(-c4ccoc4)ncn3)c2c1`, the half-maximal activity concentration (AC50) was 631 nM (active).

On to `CCCCCCCCCCCCCCCC(=O)NC[C@@H](COP(=O)([O-])OCC[N+](C)(C)C)OCC`, for which the AC50 result was “inactive”.

Regarding `Cn1cccc1C(=O)N1CCC2(CC1)CN(c1ccccn1)C2`, the AC50 entry is “inactive”.

`COc1cc(/C=C/C(=O)O)cc(S(=O)(=O)NCCCO)c1OC`: the AC50 result was “inactive”.

On to `O=C(O)C/C(=C\c1ccco1)C(=O)O`, for which the activity, negative = inhibition was -11.8% [at 2.29 µM].

As to `O=C(CCCCn1c(=O)c2ccccc2n(CC(=O)NC2CCCC2)c1=O)NC1CCCC1`, the AC50 entry is “inactive”.

For the compound `N#C/C(=C\c1ccccc1)c1nc2ncccc2[nH]1`, the AC50 was 1260 nM (active).

Consider `COCCn1c(=O)c(-c2cccs2)nc2cnc(Oc3ccc(OC)cc3)nc21`, for which the AC50 is 2510 nM (active).

In the case of `c1ccc([C@@H]2CN3CCSC3=N2)cc1`, the AC50 entry was “inactive”.

As for `CS(=O)(=O)Nc1cccc(-c2ccc3ncnc(Nc4ccc(F)cc4)c3c2)c1`, the AC50 was 794 nM (active).

As to `Cc1ccccc1OCCCn1c(=O)sc2ccccc21`, the AC50 is 3160 nM (active).

For `O=C(NNC(=S)Nc1ccccc1)C1CC1`, the AC50 entry is “inactive”.

Consider `Clc1ccccc1-c1ccc2ncnc(NCc3cccnc3)c2c1`, for which the AC50 is 158 nM (active).

Regarding `O=C(O)c1c(Cl)c(Cl)c(Cl)c(Cl)c1C(=O)Nc1ccc2cn[nH]c2c1`, the AC50 is 200 nM (active).

As to `CC(C)(C)c1ccc(C(=O)NC(Cc2ccccc2)C(=O)O)cc1` (stereo unspecified), the AC50 entry is “inactive”.

Regarding `COc1cccc(Nc2ncc3ncc(=O)n(C4CC4)c3n2)c1`, the concentration at half-maximal activity (AC50) was 631 nM (active).

With `C[Si](C)(c1ccc(C(=O)O)cc1)c1ccc(C(=O)O)cc1`, the activity, negative = inhibition was -13% [at 11.4 µM].

Consider `CN1CCC(=C2c3ccccc3CCc3sccc32)CC1`, for which the AC50 entry was “inactive”.

With `CC(C)NC(=O)N1CCCC2(CCN(C(=O)c3ccco3)CC2)C1`, the AC50 entry was “inactive”.

On to `O=S(=O)(c1ccccc1S(=O)(=O)N1CCCCC1)N1CCCCC1`, for which the AC50 entry was “inactive”.

In the case of `O=c1[nH]ncc2c3ccccc3n(Cc3ccccc3)c12`, the concentration at half-maximal activity (AC50) was 1000 nM (active).
